In the library only some 1.8% were active in any assay of this set; here they are far more common.
Mcl1 Bid PPI: Mcl-1/Bid binding inhibitors, primary screen, biochemical, TR-FRET, 1536-well. Induced myeloid leukemia cell differentiation protein Mcl-1 (Homo sapiens), Q07820. hit rate 0.97% among 220,000. TR-FRET Mcl-1/Bid-Dy647 peptide binding. inhibition, % at 21.7 µM;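 active means compounds that cut the binding signal by more than half at the single screening dose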;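 further: His-tagged Mcl-1 with europium anti-His antibody binding Bid BH3 peptide; 0% = Mcl-1 plus peptide wells and 100% = peptide-only wells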
Target sequence (Q07820 whole entry, looked up): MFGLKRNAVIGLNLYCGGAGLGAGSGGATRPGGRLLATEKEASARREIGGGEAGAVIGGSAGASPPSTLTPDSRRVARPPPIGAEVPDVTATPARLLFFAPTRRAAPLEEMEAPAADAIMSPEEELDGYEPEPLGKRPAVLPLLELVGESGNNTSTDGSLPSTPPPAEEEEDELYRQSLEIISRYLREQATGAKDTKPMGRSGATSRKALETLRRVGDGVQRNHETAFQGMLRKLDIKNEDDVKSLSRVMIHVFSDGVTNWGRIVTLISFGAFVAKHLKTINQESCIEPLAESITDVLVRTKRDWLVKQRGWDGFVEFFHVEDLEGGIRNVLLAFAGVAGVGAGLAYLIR
NOD2 RIPK2 PPI: NOD2-RIPK2 binding disruptors in cells, primary screen, fluorescence, CHO cells, BLA complementation; inhibition, % at 4.98 µM; CCF4 ratio; Receptor-interacting serine/threonine-protein kinase 2 (Homo sapiens), O43353; hit rate 0.38% among 360,000; in the data active means inhibition above about 21%;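 further: 0% = vehicle only and 100% = reference blocker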
TLR4 MyD88 comp: inhibitors of TLR4-MyD88 association in cells, primary screen, cell-based, HeLa CL3-4, BLA complementation, FRET ratio; hit rate 0.18% among 200,000; Toll-like receptor 4 (Homo sapiens) + Myeloid differentiation primary response protein …; inhibition, % at 8.4 µM; HeLa CL3-4 TLR4/MyD88 BLA complementation; in the data active means inhibition above about 25%;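 further: 0% = vehicle and 100% = reference inhibitor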
TLR9-MyD88 inh: inhibitors of TLR9-MyD88 association in cells, primary screen, cell-based, CHO, BLA complementation, fluorescence; inhibition, % at 4.98 µM; hit rate 0.21% among 340,000; Toll-like receptor 9 (Homo sapiens) + Myeloid differentiation primary response protein …; AID 504734, 2011; CCF4 FRET ratio;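 active means inhibition above the mean over all tested compounds plus 3 SD, cut at about 21% in these data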;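 further: 0% = DMSO only wells and 100% = clavulanate BLA inhibitor control wells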
Mcl1 Noxa PPI: Mcl-1/Noxa binding inhibitors, primary screen, biochemical, TR-FRET, 1536-well; inhibition, % at 21.7 µM; Induced myeloid leukemia cell differentiation protein Mcl-1 (Homo sapiens), Q07820; TR-FRET Mcl-1/Noxa peptide binding, 2 h; hit rate 1.5% among 220,000; AID 1022, 2008;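 active means compounds that cut the protein-peptide binding signal by more than 50% relative to plate controls in a single-dose test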;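 further: His-tagged Mcl-1 with rhodamine Noxa BH3 peptide and terbium anti-His antibody; 0% = Mcl-1 plus Noxa peptide wells and 100% = peptide-only wells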
Mcl-1 Bim block: inhibitors of Bim peptide binding to Mcl-1, primary screen, biochemical, bead-based flow cytometry, multiplex. Bim peptide-Mcl-1 binding. inhibition, % at 10 µM. Induced myeloid leukemia cell differentiation protein Mcl-1 (Homo sapiens), Q07820. hit rate 0.1% among 190,000; in the data active means inhibition above about 40%;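 further: 0% = no compound tracer wells and 100% = peptide blocker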
* = called active by the depositor; . = no result given.

SMILES | Mcl1 Bid PPI | NOD2 RIPK2 PPI | TLR4 MyD88 comp | TLR9-MyD88 inh | Mcl1 Noxa PPI | Mcl-1 Bim block
COc1ccc(CCNc2nc(-c3sc(C)nc3C)cs2)cc1OC | 73.4* | -8.2 | -4.4 | -4.5 | 60.0* | 0.0
COc1cc2c(cc1OC)CN(C(=O)c1cccc([N+](=O)[O-])c1)CC2 | -8.6 | -7.7 | . | -3.0 | -4.7 | .
COCC(=O)Nc1ccc(S(=O)(=O)N2CCCC2)cc1 | . | -4.9 | . | -16.6 | . | .
O=C(OCC(O)C(O)C(O)C(SCc1ccccc1)SCc1ccccc1)c1ccccc1 (stereo not drawn) | . | 6.2 | . | 1.7 | . | .
O=C(Cc1ccc(Cl)cc1)Nc1ccc(N2CCCC2)cc1 | -24.4 | -3.9 | 0.8 | -1.0 | -5.9 | -4.0
N=c1c(C(=O)NCc2ccco2)cc2c(=O)n3ccccc3nc2n1CCc1ccccc1 | 10.9 | -5.5 | -2.2 | -9.3 | 67.7* | 13.0
O=C1CC2c3ccccc3C1C1C(=O)N(Cc3ccccc3)C(=O)C21 (stereo not drawn) | 5.3 | -7.4 | -0.4 | -0.1 | 10.2 | 1.0
O=c1[nH]c(CSc2ncccn2)nc2c1cnn2-c1ccccc1 | -19.2 | -3.9 | -0.3 | 10.5 | 58.5* | -7.0
Cc1ccccc1CN1CCN(S(=O)(=O)c2ccc(F)cc2)CC1 | 59.6* | 5.1 | 11.6 | -4.2 | 5.0 | 1.0
COc1ccc(CCNc2nc(-c3cccnc3)cs2)cc1OC | 90.2* | -7.6 | 2.8 | 9.1 | 11.0 | -5.0
CC1(C)CC(=O)C(CSC(=O)c2ccccc2)C(=O)C1 | . | 5.7 | . | -11.8 | . | .
CCCc1nc2c(C)ccc(C)c2c(N)c1CC | 58.3* | -6.8 | -14.5 | 1.8 | 21.9 | 0.0
N#Cc1nc(-c2ccc(OCc3ccccc3)cc2)oc1NCc1cccnc1 | -13.4 | -0.2 | 13.2 | -3.6 | 8.0 | -2.0
CCc1nnc(NC(=O)c2ccc(-c3ccccc3Cl)o2)s1 | 52.8* | -2.8 | 6.0 | -5.7 | 19.8 | 1.0
COc1ccc(-c2sc(Nc3ccccc3)n[n+]2-c2ccc(F)cc2)cc1Br | . | -18.1 | . | -3.2 | . | .
O=C(COC(=O)CCS(=O)(=O)c1ccc(Cl)cc1)Nc1ncc(Cl)cc1Cl | 93.2* | -2.2 | -0.7 | -5.8 | 12.1 | 1.0
O=C(CSc1nnc(SCc2cccc3ccccc23)s1)N=Nc1c(O)[nH]c2ccccc12 | 78.7* | . | 6.6 | . | 60.2* | -12.0
O=C(O)CCc1nc(-c2cccs2)no1 | -5.4 | 2.3 | 13.2 | 3.0 | 83.7* | -5.0
O=C1c2c(O)cc(O)cc2O[C@@]12c1c(cc(O)c3c1O[C@H](c1ccc(O)cc1)[C@@H](O)C3)O[C@@H]2c1ccc(O)cc1 | 7.3 | 3.0 | 1.5 | -2.9 | 66.4* | -2.0
CC(C)(C)NC(=O)C(c1cc2ccccc2o1)n1c(=O)c(-c2ccco2)nc2ccccc21 (stereo not drawn) | . | 3.5 | . | . | . | .
Clc1cccc(Cl)c1CNc1ccc(N2CCCC2)cc1 | -70.8 | . | 7.1 | . | 67.0* | 16.0
CC(C)c1nc2sc3c(=O)[nH]c(=S)[nH]c3c2c2c1CCCC2 | -172.1 | -2.5 | . | 1.4 | 57.2* | .
Nc1nc(Nc2cccc(F)c2)nc(N2CCOCC2)c1[N+](=O)[O-] | 77.2* | -4.7 | . | 10.5 | 10.2 | .
Cc1cc2nc(-c3cccnc3SCC(=O)NCc3ccco3)[nH]c2cc1C | -32.7 | 1.7 | -1.8 | -13.0 | 73.2* | 0.0
NS(=O)(=O)c1ccc(Nc2nc3ccccc3nc2NS(=O)(=O)c2cccc([N+](=O)[O-])c2)cc1 | 11.9 | 2.5 | 8.9 | 0.0 | 37.6 | -1.0
SMILES | Mcl1 Bid PPI | NOD2 RIPK2 PPI | TLR4 MyD88 comp | TLR9-MyD88 inh | Mcl1 Noxa PPI | Mcl-1 Bim block
COc1ccc(/C=N/NC(=O)c2ccc(NC(=O)c3cccc([N+](=O)[O-])c3)cc2)c(OC)c1 | 28.2 | -19.0 | -1.2 | -10.2 | 66.6* | 0.0
CC1(C(=O)NS(=O)(=O)c2ccc(Cl)cc2)CCN1C(=O)C/C=C/c1ccccc1 (stereo not drawn) | . | 4.4 | . | . | . | .
COc1ccccc1C(CNC(=O)c1ccc(C)c(S(=O)(=O)N2CCCCC2)c1)N1CCCC1 (stereo not drawn) | . | -12.7 | . | 7.1 | . | .
Cc1nn2c(N)c(-c3ccccc3)cnc2c1-c1ccccc1 | . | 0.7 | . | -0.4 | . | .
O=C(COC(=O)c1ccc([N+](=O)[O-])s1)Nc1ccc(Cl)cn1 | 11.7 | 4.7 | -6.5 | -9.1 | 15.5 | -5.0
Nc1cc(SCc2ccc(Cl)cc2Cl)ncn1 | . | 2.7 | . | -13.1 | . | .
CCC(C)Sc1ccc([C@@H]2[C@@H]3C(=O)N(CC)C(=O)[C@@H]3[C@]3(C(=O)OC)CCCCN23)cc1 (stereo partly drawn) | . | -13.3 | . | 3.1 | . | .
Cc1cc(NC(=O)c2cc3cccc([N+](=O)[O-])c3[nH]2)ccc1F | -2.4 | 3.0 | . | -0.7 | 54.3* | .
Cc1ccc(O)c(N=Cc2cc(Cc3ccccc3)cc([N+](=O)[O-])c2O)c1 | -89.4 | -0.1 | -6.5 | -11.6 | 55.8* | -1.0
O=C(Nc1ccc2sccc2c1)c1ccc(Cl)s1 | 82.1* | 3.3 | -1.3 | 0.1 | 7.1 | -2.0
Cc1ccc(-c2nc(N/N=C/c3cccnc3)c3ccccc3n2)cc1 | 1.3 | 0.0 | -2.8 | -9.4 | 24.3 | -1.0
COC(=O)c1ccccc1NC(=O)CSc1nc2ccsc2c(=O)n1CCCCC(=O)O | . | -11.5 | . | 5.1 | . | .
O/N=C1/CCCSc2ccccc21 | 2.2 | -4.4 | -1.2 | -51.2 | 86.1* | -2.0
Nc1cccc2[nH]c(C(F)(F)F)nc12 | 18.4 | -4.3 | -3.0 | -1.9 | 51.6* | -28.0
Cc1ccc(Oc2nc3ccccc3n3cccc23)cc1 | 2.1 | -4.0 | -6.2 | -0.9 | 8.8 | -5.0
C=CCOC(=O)c1cc(-c2ccc(/C=C3\C(=O)NC(=O)C(C#N)=C3C)o2)ccc1Cl | 99.0* | -9.2 | 12.0 | 1.4 | 104.8* | -6.0
CCc1cc(=O)oc2cc3occ(-c4ccc(OC)c(F)c4)c3cc12 | 66.8* | -4.8 | 6.0 | 2.8 | 0.7 | -25.0
COc1ccc2nc(C)cc(SCC(=O)N/N=C/c3ccc(O)c(O)c3)c2c1 | -32.4 | -4.9 | -6.3 | -3.6 | 54.2* | 16.0
Cc1ccc(C)c(N2CC(C(=O)Nc3cc(C)on3)CC2=O)c1 (stereo not drawn) | . | -8.2 | . | -0.7 | . | .
CCCCNc1c(-c2ccc(SC3CCCCC3)cc2)nc2ccccn12 | . | 5.6 | . | 0.2 | . | .
COc1ccc(CC(=O)NCc2cccs2)cc1 | -13.6 | 0.2 | 2.8 | 6.0 | 63.0* | 0.0
COC(=O)C1=C(O)/C(=C\c2ccc(CNS(=O)(=O)c3ccc(Cl)cc3)o2)N=C1C | -25.7 | -7.4 | 3.9 | -5.2 | 30.9 | -5.0
COc1ccc(C)cc1N(C(=O)c1ccc(F)cc1)c1nc2ccccc2s1 | 58.9* | -3.7 | -8.3 | -6.4 | 2.1 | 0.0
